# Screens (PubChem BioAssay)
# Rows were chosen to be rich in hits. Some 3.7% of all compounds tested hit in one or more screens of this group.
# Autofluor counter = counter-screen for toxin protease inhibitors: compound fluorescence | compound autofluorescence counterscreen, microsphere flow cytometry; active compounds read high | 3.1% of 360,000 active | AID 624483 | fluorescence intensity (test concentration not listed); in the data active = fluorescence intensity above about 16000; inconclusive = no clear call, values can overlap the other calls
# Anthrax LF inh2 = Bacillus anthracis LF protease inhibitors, primary screen, biochemical, multiplex microsphere, MLPCN library; Lethal factor (Bacillus anthracis), P15917; multiplex microsphere protease cleavage assay; inhibition, % at 10 µM; 0.12% of 360,000 active; AID 588501, 2011
# BoNT A protease = BoNT/A light chain protease inhibitors, primary screen, biochemical, flow cytometry, MLPCN library; inhibition, % at 10 µM; multiplex microsphere protease substrate cleavage; 0.17% of 360,000 active; AID 588499, 2011; Botulinum neurotoxin type A light chain protease (Clostridium botulinum A str. ATCC 3502)
# BoNT-F LC inh = BoNT/F light chain protease inhibitors, primary screen, biochemical, flow cytometry, MLPCN library | Multiplex microsphere protease cleavage assay | inhibition, % at 10 µM | 0.22% of 360,000 active | AID 588497, 2011; in the data active = inhibition above about 35%, passing the limit was not always enough; inconclusive = no clear call, values can overlap the other calls
# MazF activator = activators of E. coli MazEF toxin-antitoxin RNase, primary screen, biochemical, fluorescence, uHTS; Endoribonuclease toxin MazF (Escherichia coli (strain K12)), P0AE70; FAM/BHQ RNA-DNA oligo cleavage fluorescence, 5 h; activation, % at 20 µM; 0.32% of 350,000 active; AID 504720, 2011; in the data active = activation above about 50%
# Target sequence (P0AE70 whole entry, looked up): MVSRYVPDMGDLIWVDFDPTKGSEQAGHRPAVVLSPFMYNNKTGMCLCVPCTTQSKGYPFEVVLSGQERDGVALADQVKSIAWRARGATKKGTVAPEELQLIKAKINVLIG
# Hits are given with their value; – = inactive; ? = inconclusive; · = not tested or not shown. Rule as the data show it, unless noted: active = inhibition above about 30%; inconclusive = no clear call, values can overlap the other calls; inactive = below that.
SMILES,Autofluor counter,Anthrax LF inh2,BoNT A protease,BoNT-F LC inh,MazF activator
COCCc1ccc(OC2(C)CCN(Cc3cccn3-c3nccs3)C2)cc1 (stereo not drawn),–,–,–,–,·
C=C(C)CSc1nc2nc(C)c(Br)cc2[nH]1,22023,–,–,–,·
Cc1ccc(-c2nc(CSCC(=O)N3CCCC3)c(C)o2)cc1,23517,–,–,–,–
CC(=O)Nc1nnc(-c2ccco2)o1,–,–,–,–,–
Cc1c(Cl)cccc1Nc1ccccc1C(=O)O,–,–,–,–,–
Cc1ccc(NC(=O)CC2SC3=NCCN3C2=O)cc1 (stereo not drawn),22351,–,–,–,–
COc1ccccc1C(=O)COC(=O)c1ccc(Cl)nc1,?,–,–,–,–
OC(c1cccc(Cl)c1)c1nc(-c2ccoc2)cs1 (stereo not drawn),–,–,–,–,·
CCc1ccc(C(=O)OCC(=O)N(CC)c2c(N)n(Cc3ccccc3)c(=O)[nH]c2=O)cc1,–,–,–,–,–
Cc1c(NS(=O)(=O)c2ccccc2)c(=O)n(-c2ccccc2)n1C,–,–,–,–,–
Cc1ccc(SCc2cc(=O)[nH]c(/N=C(\N)Nc3ccc(C)c(C)c3)n2)cc1,25207,–,–,–,–
C=CCNC(=S)N/N=C(\C)c1ccccn1,16885,–,–,–,–
O=C1CSC(c2cn(-c3ccccc3)nc2-c2cc3ccccc3o2)N1Cc1ccccc1 (stereo not drawn),–,–,–,–,–
CCC1Oc2ccccc2N(CC(=O)N2CC(C)CC(C)C2)C1=O (stereo not drawn),–,–,–,–,–
O=C(C(c1ccccc1)c1ccccc1)N1CCC(c2nc(-c3ccccc3Cl)no2)CC1,–,–,–,–,–
Cc1cc2cc(CN(Cc3ccc4c(c3)OCO4)C(=O)c3ccco3)c(=O)[nH]c2cc1C,–,–,–,–,–
CCOC(=O)C1CCN(C(=O)c2cn(CCOC)c(=O)c3c2c2ccccc2n3C)CC1,23452,–,–,–,–
Fc1ccccc1N1CCN(C(c2ccnc3ccccc23)c2nnnn2-c2ccc3c(c2)OCCO3)CC1 (stereo not drawn),–,–,–,–,·
COc1ccc(/C=C(/C(=O)Nc2ccccc2C(=O)N2CCCC2)c2ccccc2)cc1,22608,–,–,–,–
Nc1ccc(N(CCO)CCO)cc1,–,–,–,–,–
O=c1[nH]c(CN2CCN(c3ccc([N+](=O)[O-])cc3)CC2)nc2ccsc12,–,–,–,–,–
O=C(NC1(Cc2ccccc2)CCN(CCc2cccs2)C1=O)c1ccccc1 (stereo not drawn),–,–,–,–,–
CCn1c(SCC(=O)N/N=C/C=C\c2ccccc2[N+](=O)[O-])nc2ccccc21,22694,–,?,–,–
O=C(COc1ccc(S(=O)(=O)NC2CCCCC2)cc1Cl)Nc1ccc2c(c1)OCO2,25024,–,–,–,–
O=C(Nc1ncc(Cc2ccc(SC(F)F)cc2)s1)c1ccccc1,21972,–,–,–,–
SMILES,Autofluor counter,Anthrax LF inh2,BoNT A protease,BoNT-F LC inh,MazF activator
O=[N+]([O-])/C=C/c1cn(Cc2ccc(F)cc2)c2ccccc12,–,31,38,–,–
O=C(/C=C/c1ccc(F)cc1)NCCC1=CCCCC1,23985,–,–,–,–
c1ccc(COc2cccc(CN3CCN(c4ccccn4)CC3)c2)cc1,20483,–,–,–,–
COc1cc2c3nnc(-c4ccc(F)cc4)c-3cn(Cc3cccc(F)c3)c2cc1OC,–,–,–,–,212
Cn1c(=O)c2c(nc(CN3CCN(c4ccccc4)CC3)n2Cc2ccccc2Cl)n(C)c1=O,19891,–,?,–,–
Cc1ccc(NC(=O)Cn2c(C)cc(C)c(C#N)c2=O)c(Cl)c1,23456,–,–,–,–
COc1ccccc1NC(=O)c1nnn(Cc2ccccc2)c1NC(C)=O,24511,–,–,–,–
COc1ccc(/C=C/C(=O)Nc2ccccc2C(=O)N2CCCC2)cc1,–,–,–,–,–
CCOc1cccc(N2C(=O)CC(=O)NC2=O)c1,–,–,–,–,–
COc1ccc2c(c1)C(CC(C)=O)N(c1ccc(-c3cccs3)cc1)C(c1ccsc1)=C2 (stereo not drawn),–,–,–,–,·
Fc1ccc(CSc2ncnc3sc4c(c23)CCCC4)cc1,19865,–,–,–,–
O=C(NCCN1CCOCC1)C1CCC(=O)N1Cc1ccc(F)cc1 (stereo not drawn),24197,–,–,–,–
COc1ccc(CCN2C(=O)COc3ccccc3C2C(=O)NCc2ccccc2)cc1OC (stereo not drawn),–,–,–,–,·
